The target in assay [1] is T1, Inhibitor of nuclear factor kappa-B kinase subunit alpha (Homo sapiens) (UniProt O15111).
T1 sequence (whole entry): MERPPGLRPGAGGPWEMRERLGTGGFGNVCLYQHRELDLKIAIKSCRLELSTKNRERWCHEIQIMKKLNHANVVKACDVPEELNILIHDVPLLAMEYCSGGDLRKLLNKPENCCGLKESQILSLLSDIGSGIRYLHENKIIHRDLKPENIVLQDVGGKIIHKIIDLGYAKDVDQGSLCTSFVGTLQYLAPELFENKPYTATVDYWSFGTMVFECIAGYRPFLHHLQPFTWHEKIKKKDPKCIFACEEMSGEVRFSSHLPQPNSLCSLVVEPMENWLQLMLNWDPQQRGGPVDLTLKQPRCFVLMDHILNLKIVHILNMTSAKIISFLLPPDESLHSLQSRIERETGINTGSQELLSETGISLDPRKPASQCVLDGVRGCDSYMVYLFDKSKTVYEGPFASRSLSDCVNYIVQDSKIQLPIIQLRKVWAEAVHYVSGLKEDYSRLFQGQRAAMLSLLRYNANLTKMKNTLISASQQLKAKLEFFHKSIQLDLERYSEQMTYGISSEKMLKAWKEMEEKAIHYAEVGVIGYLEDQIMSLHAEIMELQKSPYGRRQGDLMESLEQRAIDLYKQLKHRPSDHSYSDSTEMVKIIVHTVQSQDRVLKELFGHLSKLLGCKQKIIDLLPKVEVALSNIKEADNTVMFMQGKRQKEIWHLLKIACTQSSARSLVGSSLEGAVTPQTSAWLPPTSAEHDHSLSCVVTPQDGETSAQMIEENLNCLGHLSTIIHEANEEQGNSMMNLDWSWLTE
The settings on record: at 1 µM.

Assay [2] deals with T1, Inhibitor of nuclear factor kappa-B kinase subunit alpha (Homo sapiens). The settings on record: at 10 µM.
The target of assay [3] is T2, Inhibitor of nuclear factor kappa-B kinase subunit beta (Homo sapiens) (UniProt O14920).
T2 sequence (whole entry): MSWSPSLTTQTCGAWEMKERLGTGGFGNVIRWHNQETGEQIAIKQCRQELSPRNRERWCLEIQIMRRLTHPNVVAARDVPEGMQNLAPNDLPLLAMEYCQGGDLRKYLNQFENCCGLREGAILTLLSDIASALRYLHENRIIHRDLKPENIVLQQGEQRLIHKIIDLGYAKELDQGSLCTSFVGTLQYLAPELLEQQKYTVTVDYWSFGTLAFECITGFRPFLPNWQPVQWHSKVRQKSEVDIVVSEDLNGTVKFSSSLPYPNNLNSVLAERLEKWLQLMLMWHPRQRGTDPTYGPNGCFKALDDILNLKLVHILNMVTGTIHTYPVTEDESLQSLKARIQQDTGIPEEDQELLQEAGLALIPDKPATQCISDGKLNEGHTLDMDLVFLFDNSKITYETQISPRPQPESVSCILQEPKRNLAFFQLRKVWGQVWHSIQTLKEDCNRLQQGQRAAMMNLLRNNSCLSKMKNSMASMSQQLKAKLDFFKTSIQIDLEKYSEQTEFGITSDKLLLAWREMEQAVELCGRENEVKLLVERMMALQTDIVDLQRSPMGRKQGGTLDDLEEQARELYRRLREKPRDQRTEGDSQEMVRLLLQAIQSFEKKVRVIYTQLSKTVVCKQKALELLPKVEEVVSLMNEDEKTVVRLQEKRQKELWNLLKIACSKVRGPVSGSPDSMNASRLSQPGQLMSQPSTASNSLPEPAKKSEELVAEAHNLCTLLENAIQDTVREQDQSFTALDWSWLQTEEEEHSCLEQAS
The settings on record: at 1 µM.

Assay [4] deals with T2, Inhibitor of nuclear factor kappa-B kinase subunit beta (Homo sapiens). The settings on record: at 10 µM.
In assay [5] the target is Insulin receptor (Homo sapiens) (UniProt P06213). The settings on record: at 1 µM.
Assay [6] has the same target. The settings on record: at 10 µM.
For assay [7] the target is unchanged. The settings on record: at 1 µM. The source holds these as a separate data set.
The target is the same in assay [8]. The settings on record: at 10 µM. This is another data set of the same source.
Assay [9] deals with Interleukin-1 receptor-associated kinase 1 (Homo sapiens) (UniProt P51617). The settings on record: at 1 µM.
Assay [10] has the same target. The settings on record: at 10 µM.
Assay [11] addresses T3, Interleukin-1 receptor-associated kinase 4 (Homo sapiens) (UniProt Q9NWZ3).
T3 sequence (whole entry): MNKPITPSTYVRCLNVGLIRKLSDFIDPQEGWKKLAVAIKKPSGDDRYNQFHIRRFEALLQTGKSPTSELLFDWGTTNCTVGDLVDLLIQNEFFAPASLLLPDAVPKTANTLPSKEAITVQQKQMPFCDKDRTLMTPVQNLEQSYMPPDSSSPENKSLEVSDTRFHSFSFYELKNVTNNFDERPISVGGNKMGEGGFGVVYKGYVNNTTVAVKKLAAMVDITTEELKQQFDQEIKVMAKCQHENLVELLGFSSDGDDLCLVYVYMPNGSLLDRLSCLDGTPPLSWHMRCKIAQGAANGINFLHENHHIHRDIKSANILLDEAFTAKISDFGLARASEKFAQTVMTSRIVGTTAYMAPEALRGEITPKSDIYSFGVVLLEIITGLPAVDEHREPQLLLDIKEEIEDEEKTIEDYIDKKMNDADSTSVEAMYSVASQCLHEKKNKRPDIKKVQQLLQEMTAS
The settings on record: at 1 µM.

Assay [12] deals with T3, Interleukin-1 receptor-associated kinase 4 (Homo sapiens). The settings on record: at 10 µM.
The target of assay [13] is Insulin receptor-related protein (Homo sapiens) (UniProt P14616). The settings on record: at 1 µM.
For assay [14] the target is unchanged. The settings on record: at 10 µM.
Assay [15] concerns the target T4, Tyrosine-protein kinase ITK/TSK (Homo sapiens) (UniProt Q08881).
T4 sequence (whole entry): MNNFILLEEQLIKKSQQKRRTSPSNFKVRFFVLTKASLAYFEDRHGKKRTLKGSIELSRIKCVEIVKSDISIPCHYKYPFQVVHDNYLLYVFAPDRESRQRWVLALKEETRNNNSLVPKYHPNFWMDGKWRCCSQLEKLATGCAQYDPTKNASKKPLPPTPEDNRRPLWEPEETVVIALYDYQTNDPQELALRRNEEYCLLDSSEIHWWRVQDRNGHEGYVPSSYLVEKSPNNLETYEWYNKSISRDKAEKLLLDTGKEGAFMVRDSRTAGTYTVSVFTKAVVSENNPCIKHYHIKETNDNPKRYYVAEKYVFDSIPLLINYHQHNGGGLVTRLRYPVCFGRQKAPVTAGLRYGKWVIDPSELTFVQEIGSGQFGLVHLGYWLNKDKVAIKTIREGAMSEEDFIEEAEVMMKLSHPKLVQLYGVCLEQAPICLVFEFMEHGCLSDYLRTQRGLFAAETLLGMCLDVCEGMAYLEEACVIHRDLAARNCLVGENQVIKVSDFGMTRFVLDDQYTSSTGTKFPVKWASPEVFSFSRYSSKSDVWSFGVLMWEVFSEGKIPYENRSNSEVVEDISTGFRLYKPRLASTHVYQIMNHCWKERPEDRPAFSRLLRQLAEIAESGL
The settings on record: at 1 µM.

Assay [16] concerns the target T4, Tyrosine-protein kinase ITK/TSK (Homo sapiens). The settings on record: at 10 µM.
In assay [17] the target is Tyrosine-protein kinase JAK2 (Homo sapiens) (UniProt O60674). The settings on record: at 1 µM.
Assay [18] shares this target. The settings on record: at 10 µM.
The target in assay [19] is T5, Tyrosine-protein kinase JAK3 (Homo sapiens) (UniProt P52333).
T5 sequence (whole entry): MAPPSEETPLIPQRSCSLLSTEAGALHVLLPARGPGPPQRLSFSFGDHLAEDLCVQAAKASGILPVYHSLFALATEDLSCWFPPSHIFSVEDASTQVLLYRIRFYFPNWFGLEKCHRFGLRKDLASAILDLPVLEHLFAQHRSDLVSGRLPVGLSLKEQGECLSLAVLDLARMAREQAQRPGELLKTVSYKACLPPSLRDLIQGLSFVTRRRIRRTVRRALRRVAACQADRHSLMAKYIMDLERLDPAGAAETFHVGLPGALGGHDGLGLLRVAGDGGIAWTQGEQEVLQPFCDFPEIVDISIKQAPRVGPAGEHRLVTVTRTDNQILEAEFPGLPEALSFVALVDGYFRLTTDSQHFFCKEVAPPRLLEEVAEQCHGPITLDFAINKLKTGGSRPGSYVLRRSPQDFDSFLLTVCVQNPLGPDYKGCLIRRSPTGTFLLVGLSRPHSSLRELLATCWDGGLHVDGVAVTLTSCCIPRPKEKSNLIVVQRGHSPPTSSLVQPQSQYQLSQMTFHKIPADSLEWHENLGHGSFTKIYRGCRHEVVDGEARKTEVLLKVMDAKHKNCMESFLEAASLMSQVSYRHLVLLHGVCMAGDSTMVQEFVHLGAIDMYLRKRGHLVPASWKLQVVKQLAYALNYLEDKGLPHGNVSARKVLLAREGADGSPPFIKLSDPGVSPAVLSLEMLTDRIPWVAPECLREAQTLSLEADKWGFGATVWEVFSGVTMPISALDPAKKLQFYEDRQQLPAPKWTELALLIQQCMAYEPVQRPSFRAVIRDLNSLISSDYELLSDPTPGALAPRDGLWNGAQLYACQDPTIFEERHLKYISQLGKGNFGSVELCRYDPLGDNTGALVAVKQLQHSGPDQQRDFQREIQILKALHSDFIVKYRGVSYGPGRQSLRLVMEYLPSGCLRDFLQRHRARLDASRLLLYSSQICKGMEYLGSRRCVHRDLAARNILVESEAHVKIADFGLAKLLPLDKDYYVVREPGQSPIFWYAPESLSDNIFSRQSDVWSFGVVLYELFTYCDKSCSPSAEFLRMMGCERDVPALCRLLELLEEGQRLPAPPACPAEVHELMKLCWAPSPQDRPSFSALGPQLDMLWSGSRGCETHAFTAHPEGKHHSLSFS
The settings on record: at 1 µM.

Assay [20] deals with T5, Tyrosine-protein kinase JAK3 (Homo sapiens). The settings on record: at 10 µM.

Our source for the residual activity values is ChEMBL document CHEMBL2218924, “A broad activity screen in support of a chemogenomic map for kinase signalling research and drug discovery” (Biochem J, 2013).

Each structure is given as a SMILES string.

Insulin receptor (Homo sapiens), sequence (P06213 28-758 limits assumed): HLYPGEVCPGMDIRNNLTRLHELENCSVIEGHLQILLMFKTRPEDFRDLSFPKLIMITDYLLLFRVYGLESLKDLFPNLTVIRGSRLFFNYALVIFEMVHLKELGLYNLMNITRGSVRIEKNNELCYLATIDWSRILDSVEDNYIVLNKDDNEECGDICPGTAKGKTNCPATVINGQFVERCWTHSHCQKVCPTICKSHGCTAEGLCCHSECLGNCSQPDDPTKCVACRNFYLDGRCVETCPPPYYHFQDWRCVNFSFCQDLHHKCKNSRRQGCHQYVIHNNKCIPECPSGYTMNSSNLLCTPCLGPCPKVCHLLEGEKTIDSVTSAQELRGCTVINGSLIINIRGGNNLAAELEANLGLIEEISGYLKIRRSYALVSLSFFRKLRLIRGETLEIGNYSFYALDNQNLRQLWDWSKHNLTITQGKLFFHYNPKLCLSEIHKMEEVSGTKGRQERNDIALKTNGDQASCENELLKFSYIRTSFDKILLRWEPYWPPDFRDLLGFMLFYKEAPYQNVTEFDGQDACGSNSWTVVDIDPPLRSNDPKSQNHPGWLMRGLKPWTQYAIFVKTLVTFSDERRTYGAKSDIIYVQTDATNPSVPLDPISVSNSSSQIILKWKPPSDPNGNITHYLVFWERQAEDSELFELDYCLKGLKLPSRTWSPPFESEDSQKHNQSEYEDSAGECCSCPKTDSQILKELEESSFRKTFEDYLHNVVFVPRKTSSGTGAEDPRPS
Insulin receptor (Homo sapiens), sequence (P06213 763-1382 limits assumed): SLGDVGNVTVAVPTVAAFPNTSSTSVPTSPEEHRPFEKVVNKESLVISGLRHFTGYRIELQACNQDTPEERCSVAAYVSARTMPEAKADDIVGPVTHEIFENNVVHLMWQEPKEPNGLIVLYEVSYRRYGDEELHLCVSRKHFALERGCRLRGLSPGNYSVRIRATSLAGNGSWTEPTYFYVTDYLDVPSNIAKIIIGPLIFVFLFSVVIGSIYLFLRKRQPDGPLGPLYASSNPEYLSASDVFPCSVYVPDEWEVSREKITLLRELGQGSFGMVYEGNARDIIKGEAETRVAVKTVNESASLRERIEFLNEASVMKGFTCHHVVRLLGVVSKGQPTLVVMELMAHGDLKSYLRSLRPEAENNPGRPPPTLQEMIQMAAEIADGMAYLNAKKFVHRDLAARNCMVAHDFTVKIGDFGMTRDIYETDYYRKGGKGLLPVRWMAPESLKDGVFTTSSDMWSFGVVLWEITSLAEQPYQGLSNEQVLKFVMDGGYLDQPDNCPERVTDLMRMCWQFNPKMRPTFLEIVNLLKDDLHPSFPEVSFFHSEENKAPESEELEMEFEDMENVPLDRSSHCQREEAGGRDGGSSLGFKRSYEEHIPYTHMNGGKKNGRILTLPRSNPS
Tyrosine-protein kinase JAK2 (Homo sapiens), sequence (O60674 whole entry): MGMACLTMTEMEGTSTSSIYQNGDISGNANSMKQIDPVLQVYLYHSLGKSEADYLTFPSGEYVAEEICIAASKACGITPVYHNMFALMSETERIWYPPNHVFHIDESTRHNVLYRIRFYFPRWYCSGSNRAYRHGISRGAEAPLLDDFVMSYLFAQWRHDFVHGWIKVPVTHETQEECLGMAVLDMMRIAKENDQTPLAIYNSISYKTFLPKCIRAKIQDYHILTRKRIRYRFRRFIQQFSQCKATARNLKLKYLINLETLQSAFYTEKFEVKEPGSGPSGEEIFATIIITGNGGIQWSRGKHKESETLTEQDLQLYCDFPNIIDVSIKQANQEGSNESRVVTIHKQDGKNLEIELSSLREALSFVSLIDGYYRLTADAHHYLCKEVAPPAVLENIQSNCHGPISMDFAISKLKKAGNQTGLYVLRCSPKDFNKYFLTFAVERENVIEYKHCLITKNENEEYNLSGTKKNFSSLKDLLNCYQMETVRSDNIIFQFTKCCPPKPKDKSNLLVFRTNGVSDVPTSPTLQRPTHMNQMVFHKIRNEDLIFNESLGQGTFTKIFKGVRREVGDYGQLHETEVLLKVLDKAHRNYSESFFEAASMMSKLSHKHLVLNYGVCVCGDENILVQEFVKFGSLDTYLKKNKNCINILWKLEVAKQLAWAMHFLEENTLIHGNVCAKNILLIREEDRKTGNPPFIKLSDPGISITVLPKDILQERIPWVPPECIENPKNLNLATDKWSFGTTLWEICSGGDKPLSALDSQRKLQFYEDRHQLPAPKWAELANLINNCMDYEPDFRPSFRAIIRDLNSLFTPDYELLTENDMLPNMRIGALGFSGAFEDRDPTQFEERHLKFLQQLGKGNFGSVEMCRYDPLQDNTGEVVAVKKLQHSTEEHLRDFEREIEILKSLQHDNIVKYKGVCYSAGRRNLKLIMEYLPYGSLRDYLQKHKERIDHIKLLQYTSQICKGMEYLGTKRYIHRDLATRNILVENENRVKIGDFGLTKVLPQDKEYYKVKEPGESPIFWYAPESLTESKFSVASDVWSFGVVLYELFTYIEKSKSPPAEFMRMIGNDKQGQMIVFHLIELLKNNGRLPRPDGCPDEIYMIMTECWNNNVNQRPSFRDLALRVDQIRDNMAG
Insulin receptor-related protein (Homo sapiens), sequence (P14616 27-742 limits assumed): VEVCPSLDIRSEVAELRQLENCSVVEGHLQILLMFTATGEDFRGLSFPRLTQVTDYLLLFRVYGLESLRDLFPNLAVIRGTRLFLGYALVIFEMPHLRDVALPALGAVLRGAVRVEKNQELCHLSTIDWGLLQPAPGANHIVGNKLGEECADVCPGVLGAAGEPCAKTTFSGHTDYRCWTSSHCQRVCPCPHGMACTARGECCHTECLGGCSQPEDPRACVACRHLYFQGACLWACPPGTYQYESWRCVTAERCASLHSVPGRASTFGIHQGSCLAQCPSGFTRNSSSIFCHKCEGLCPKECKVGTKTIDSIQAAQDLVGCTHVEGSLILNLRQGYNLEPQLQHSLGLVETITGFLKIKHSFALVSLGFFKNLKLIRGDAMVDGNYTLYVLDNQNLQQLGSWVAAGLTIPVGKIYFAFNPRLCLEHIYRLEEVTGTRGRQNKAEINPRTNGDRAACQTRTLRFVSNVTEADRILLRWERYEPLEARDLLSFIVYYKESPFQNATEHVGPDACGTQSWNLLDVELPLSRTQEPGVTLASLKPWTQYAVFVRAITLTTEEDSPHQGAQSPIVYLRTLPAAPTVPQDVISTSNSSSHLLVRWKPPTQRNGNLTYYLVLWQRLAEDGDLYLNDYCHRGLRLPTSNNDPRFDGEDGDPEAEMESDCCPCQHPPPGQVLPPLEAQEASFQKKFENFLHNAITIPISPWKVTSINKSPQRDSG
Insulin receptor-related protein (Homo sapiens), sequence (P14616 747-1297 limits assumed): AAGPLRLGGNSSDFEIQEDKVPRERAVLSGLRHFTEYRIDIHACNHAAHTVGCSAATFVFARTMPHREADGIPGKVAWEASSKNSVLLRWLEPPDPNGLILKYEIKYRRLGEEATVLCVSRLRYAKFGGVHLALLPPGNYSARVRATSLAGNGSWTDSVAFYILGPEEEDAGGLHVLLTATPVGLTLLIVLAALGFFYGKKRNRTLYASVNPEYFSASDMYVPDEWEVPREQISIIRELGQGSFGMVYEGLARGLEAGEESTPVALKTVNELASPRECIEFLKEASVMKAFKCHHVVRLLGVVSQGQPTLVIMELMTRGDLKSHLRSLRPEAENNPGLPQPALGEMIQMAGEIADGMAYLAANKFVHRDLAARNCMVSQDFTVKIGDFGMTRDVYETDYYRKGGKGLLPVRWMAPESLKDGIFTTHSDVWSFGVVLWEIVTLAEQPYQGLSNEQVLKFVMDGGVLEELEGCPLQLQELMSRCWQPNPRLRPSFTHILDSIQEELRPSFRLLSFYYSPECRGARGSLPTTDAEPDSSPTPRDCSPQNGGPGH
Interleukin-1 receptor-associated kinase 1 (Homo sapiens), sequence (P51617 whole entry, looked up): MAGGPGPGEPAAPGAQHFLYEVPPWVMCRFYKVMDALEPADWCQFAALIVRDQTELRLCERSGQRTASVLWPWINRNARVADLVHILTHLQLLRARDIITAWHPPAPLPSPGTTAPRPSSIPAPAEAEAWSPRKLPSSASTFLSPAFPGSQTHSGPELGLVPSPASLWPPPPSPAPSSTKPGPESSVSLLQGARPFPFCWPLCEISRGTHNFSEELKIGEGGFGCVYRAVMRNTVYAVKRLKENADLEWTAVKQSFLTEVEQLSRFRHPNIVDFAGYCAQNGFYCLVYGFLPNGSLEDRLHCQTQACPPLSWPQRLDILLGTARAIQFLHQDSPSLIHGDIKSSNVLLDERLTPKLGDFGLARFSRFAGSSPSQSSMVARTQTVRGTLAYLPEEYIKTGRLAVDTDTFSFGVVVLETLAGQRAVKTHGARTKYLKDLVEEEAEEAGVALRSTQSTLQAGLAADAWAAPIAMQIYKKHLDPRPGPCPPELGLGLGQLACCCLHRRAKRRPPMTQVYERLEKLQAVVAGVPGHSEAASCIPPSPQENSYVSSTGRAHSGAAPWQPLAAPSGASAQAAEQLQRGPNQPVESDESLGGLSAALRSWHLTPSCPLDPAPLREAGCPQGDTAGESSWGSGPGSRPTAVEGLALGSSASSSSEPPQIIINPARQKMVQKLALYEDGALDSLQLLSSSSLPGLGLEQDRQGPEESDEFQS

In the case of `C[S+]([O-])c1ccc(-c2nc(-c3ccc(F)cc3)c(-c3ccncc3)[nH]2)cc1` (stereo not given), the residual activity was determined as 113% in assay [1]; 96% in [2]; 104% in assay [3]; 101% in [4]; 94% in assay [5]; 129% in assay [6]. Also, the residual activity in assay [7] turned out to be 103%; in assay [8] it was 98%; in assay [9], 108%; in assay [10], 97%; in assay [11], 113%; in [12] it was 86%. The residual activity in assay [13] came out at 109%; in [14] it was 56%; in assay [15], 100%; in assay [16], 104%; in assay [17], 112%; in [18], 119%. Further, the figures for the residual activity in [19] and in [20] were 107% and 112%, respectively.

`COC(=O)[C@@]1(O)C[C@H]2O[C@]1(C)n1c3ccccc3c3c4c(c5c6ccccc6n2c5c31)C(=O)NC4`: the residual activity was 2% in assay [1]; 3% in assay [2]; 17% in assay [3]; 3% in assay [4]; 42% in assay [5]; 20% in assay [6]. Also, the residual activity in [7] is 7%; in assay [8], 0%; in [9], 1%; in assay [10], 0%; in assay [11], -2%; in assay [12] it was 0%. The residual activity is 6% in assay [13]; 1% in [14]; 15% in [15]; 1% in assay [16]; 2% in assay [17]; -1% in [18]. The residual activity in assay [19] and in assay [20] was 0% throughout.

`O=C1Nc2ccc3ncsc3c2/C1=C/c1c[nH]cn1`: the residual activity in assay [1] was found to be 8%; in assay [2], 1%; in [3], 68%; in assay [4], 25%; in [5], 85%; in assay [6], 31%. The residual activity in [7] was 80%; in assay [8], 36%; in assay [9] it was 28%; in assay [10] it was 7%; in assay [11], 41%; in assay [12], 15%. In addition, the residual activity in assay [13] is 119%; in [14] it was 36%; in assay [15] it was 67%; in assay [16] it was 21%; in assay [17], 59%; in assay [18], 18%. Also, the figures for the residual activity in assay [19] and in assay [20] were 16% and 3%, respectively.
